TSG101-PTAP inh: qHTS Assay for Iinhibitors of HIV-1 Budding by Blocking the Interaction of PTAP/TSG101 | Potency, µM (doses to about 115 µM), for inactives: top-dose activity change, negative = inhibition, actives largely listed as inhibitors | 340,000 tested, under 10 active | Fluorescence polarization, FITC-PTAP peptide / Tsg101 binding | AID 493005, 2010 | Tumor susceptibility gene 101 protein (Homo sapiens), Q99816; active = well fitted inhibition curve with a large enough effect in the main read-out, with a control signal flat, not every such curve was filed as active; inconclusive = small, poorly fitted or top-dose-only effect, or effect the other way, or a change in a side signal; inactive = no such curve, though single readings can be large or run the other way; note: % of control where 0% means no effect
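FP read-out: FITC-PTAP peptide, 50 nM final, binding Tsg101 binding domain, 10 uM final; 20 min, r.t.; 10 mM HEPES pH 7.5, 0.15 M NaCl, 0.01% Tween 20, 3 mM EDTA, 0.1 mM TCEP.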
mIDH1 inhibitor: qHTS for Inhibitors of mutant isocitrate dehydrogenase 1 (IDH1): qHTS | Potency, µM (highest dose often 76.6 µM), for inactives: at the highest dose activity change, negative = inhibition, usual class: inhibitors | 390,000 compounds, 0.093% hits | Isocitrate dehydrogenase [NADP] cytoplasmic (Homo sapiens), O75874 | IDH1-R132H enzyme, NADPH consumption, diaphorase/resazurin fluorescence; note: % is set by controls: 0 for no effect and ±100 for the full control effect; nearly all actives have a fitted effect of over 65% in size
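IDH1-R132H (0.5 ug/mL dispensed) in pH 7.5 Tris buffer was preincubated 30 min with compound, then given a substrate mix of 0.016 mM NADPH and 2 mM alpha-KG for 80 min at room temperature; remaining NADPH was read by diaphorase/resazurin fluorescence.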
ERG Ets-DNA blk: qHTS for Small Molecule Inhibitors of the ERG Ets/DNA interaction; fluorescence polarization, His-ERG Ets domain / labelled DNA; Potency, µM (top dose mostly 76.9 µM), without a hit: top-dose FP activity, negative = inhibition, actives largely listed as inhibitors; 370,000 compounds, 0.028% hits; active = well fitted inhibition curve with a large enough effect in the polarisation, with a control signal flat; inconclusive = small, poorly fitted or top-dose-only effect, or effect the other way, or a change in a side signal; inactive = no such curve, though single readings can be large or run the other way; the % refers to the polarisation;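 note: polarization taken with two DNA probes labelled with fluorescein and Texas red; % of control where 0% means no effect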
Target sequence (P11308 whole entry, looked up, the tested form may be a part): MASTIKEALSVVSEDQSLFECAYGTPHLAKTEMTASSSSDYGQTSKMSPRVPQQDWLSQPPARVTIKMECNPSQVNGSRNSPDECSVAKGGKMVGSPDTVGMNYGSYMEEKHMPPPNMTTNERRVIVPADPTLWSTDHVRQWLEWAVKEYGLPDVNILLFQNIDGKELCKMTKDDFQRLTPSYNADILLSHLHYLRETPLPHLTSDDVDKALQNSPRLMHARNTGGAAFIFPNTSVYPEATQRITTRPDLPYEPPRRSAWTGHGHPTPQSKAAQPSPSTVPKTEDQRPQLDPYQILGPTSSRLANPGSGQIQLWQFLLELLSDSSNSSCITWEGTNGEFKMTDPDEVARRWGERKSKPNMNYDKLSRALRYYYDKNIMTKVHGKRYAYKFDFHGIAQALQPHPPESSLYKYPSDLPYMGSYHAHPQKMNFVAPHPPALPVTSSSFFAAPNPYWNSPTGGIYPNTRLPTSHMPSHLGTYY
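His-tagged ERG Ets domain (1 uM in the protein solution; 300mM KCl, 50mM Tris-HCl, 1mM EDTA, 1mM DTT, pH 7.5) received compound, then a probe mix of 5 nM fluorescein-DNA and 100nM Texas-615-DNA. Fluorescence polarization was read for both dyes.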
Apoferritin bind: qHTS Assay for Identification of Novel General Anesthetics. 350,000 compounds, 0.074% hits. Ferritin light chain (Equus caballus), P02791. Potency, µM (titrated, usually from 77.5 µM), inactives show at the highest dose activity change, negative = displacement, hits mostly inhibitors. apoferritin/1-aminoanthracene competitive binding, fluorescence; note: % is set by controls: 0 for no effect and ±100 for the full control effect; nearly all actives have a fitted effect of over 20% in size
Target sequence (P02791 2-175 limits assumed): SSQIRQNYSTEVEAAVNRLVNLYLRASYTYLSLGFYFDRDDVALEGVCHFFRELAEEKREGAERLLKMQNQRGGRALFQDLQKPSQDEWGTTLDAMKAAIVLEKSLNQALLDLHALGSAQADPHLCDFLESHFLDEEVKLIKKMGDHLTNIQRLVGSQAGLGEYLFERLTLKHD
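Apoferritin-based anesthetic binding model; compound displacement of fluorescent 1-AMA measured as endpoint fluorescence after 10 minutes at room temperature, scaled to free-ligand and complex controls.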
The depositor's hits bear a star; i = inactive; ? = inconclusive; · = not tested or not shown; [ ] = dose if it differs, or a comment. Shown are actives, neighbours in structure and some others; about 0.18% of the full set was active somewhere. Unless noted, calls come from the whole dose curve; as a rule, active = well fitted inhibition curve with a large enough effect; inconclusive = small, poorly fitted or top-dose-only effect; inactive = no such curve, though single readings can be large or run the other way. Potency is the fitted concentration of half-maximal effect.

SMILES	TSG101-PTAP inh	mIDH1 inhibitor	ERG Ets-DNA blk	Apoferritin bind
CCOC(=O)C1CCN(c2nc3ccccc3nc2C(C#N)C(=O)NCCc2ccccc2)CC1 (centres undefined)	·	·	·	14µM*
COc1cccc(-c2nc(CS(=O)CC(=O)NCc3ccccc3Cl)c(C)o2)c1 (centres undefined)	0%	-9%	0%	28µM*
Cc1cccc(C)c1N=Nc1c(C)cc(O)cc1C	-3%	0%	-4%	25µM*
CCOc1ccc(CC(=O)NCc2ccc3c(c2)cc(C)n3C)cc1	1%	1%	40µM*	?
Cc1ccc(NC(=O)CN(C)C(=O)Cn2cc(C(F)(F)F)ccc2=O)cc1	-6%	-4%	-12%	-5%
O=C(COc1ccccc1)NC1CCCCCCC1	-5%	-1%	-5%	45µM*
O=C(Cn1cnc2ccccc2c1=O)Nc1ccc2c(c1)OCCO2	-5%	3%	12%	-8%
CC(C)c1ccc(/C=C(\NC(=O)c2ccccc2)C(=O)NCCCN2CCOCC2)cc1	-2%	0%	1%	-9%
COc1ccc(OCC(O)CN2C(=O)c3ccccc3C2=O)cc1 (centres undefined)	-9%	1%	13µM*	-12%
Cc1ccc(-c2ccc(/C=N/NC(=O)CN3CCCC3)o2)cc1Cl	-2%	9%	9%	18µM*
Cc1cc(C)cc(NCc2cc3c(cc2[N+](=O)[O-])OCO3)c1	-2%	7%	·	16µM*
NC(=O)c1c(NC(=O)CSc2nnc(-c3ccco3)n2-c2ccccc2)sc2c1CCC2	-5%	0%	-7%	22µM*
CCOC(=O)c1c(NC(=O)COC(=O)Cc2ccccc2[N+](=O)[O-])sc(C(=O)N(C)C)c1C	1%	0%	2%	·
CC(Cc1ccccc1)NC(=O)c1cc([N+](=O)[O-])ccc1Cl (centres undefined)	-2%	3%	-11%	1%
Cc1cccc(OCCc2c(C)[nH]c(=S)[nH]c2=O)c1	-2%	4%	28µM*	-19%
COC(=O)c1ccc(C2c3c(-c4ccc(Br)cc4)n[nH]c3C(=O)N2c2ccc(Cl)cc2)cc1 (centres undefined)	·	-12%	-2%	-2%
Cc1cc2ccccc2n2c(SCC(=O)Nc3ccc(S(=O)(=O)N4CCCCC4)cc3)nnc12	1%	6%	0%	-19%
COc1ccccc1CNC(=O)c1cc2c(=O)oc3ccc(C)cc3c2s1	·	-9%	2%	-7%
COCCCNC(=O)c1cc(C)nc2ccc(F)cc12	·	16%	-6%	8%
CNc1nc(Nc2ccc(C)c(Cl)c2)c2cnn(C)c2n1	0%	29µM*	1%	-9%
CCCSC1=C(C#N)C(c2cccnc2)C(C(=O)OCC)=C(c2ccccc2)N1 (centres undefined)	-3%	?	-1%	-14%
CCOC(=O)c1c(C)[nH]c(C)c1S(=O)(=O)N1CCCC(C(=O)Nc2cccc(CC)c2)C1 (centres undefined)	·	0%	2%	?
CCOC(=O)N1CC=C2C(C#N)=C(N)C(C#N)(C#N)[C@H](c3ccsc3)[C@H]2C1	-7%	41µM*	5%	-6%
O=C(O)c1cc2c(s1)-c1ccccc1CC2	-4%	4%	16µM*	3%
Cc1ccccc1Cn1nnc2sc3c(c2c1=O)CCCC3	·	8%	1%	?
SMILES	TSG101-PTAP inh	mIDH1 inhibitor	ERG Ets-DNA blk	Apoferritin bind
Oc1ccc(N=Cc2ccc(OCc3ccccc3)cc2)cc1	1%	26%	14µM*	?
CC1=NOC(=O)/C1=C\c1ccc(-c2cccc(Cl)c2)o1	-6%	37µM*	-3%	?
Oc1ccc2c(c1)OCC1(O)Cc3cc(O)c(O)cc3C21 (centres undefined)	-13%	-3%	13µM*	33%
Cc1cccc(OCCCn2ccnc2)c1	2%	0%	-2%	8%
CCN1/C(=C/C=C/c2oc3ccc(-c4ccccc4)cc3[n+]2CC)Oc2ccc(-c3ccccc3)cc21	?	0%	32µM*	?
COc1ccc(OCc2nnc3n2N=C(c2ccc(OC)cc2)CS3)cc1	-2%	2%	0%	8.9µM*
CC(=O)[C@]1(O)Cc2c(O)c3c(c(O)c2[C@@H](O[C@H]2C[C@H](N)[C@H](O)[C@H](C)O2)C1)C(=O)c1c(O)cccc1C3=O	·	·	·	-22%
Cc1cc2ccccc2n1CCNC(=O)c1cccs1	-5%	-8%	32µM*	-12%
c1cc(-c2nc3cc(Cc4ccc5oc(-c6ccncc6)nc5c4)ccc3o2)ccn1	·	·	·	5%
Cc1cc2cc(CNC(=O)COc3ccccc3)ccc2n1C	-5%	-1%	-23%	-14%
Cn1c(=S)[nH]c(=O)c2ncc(=O)[nH]c21	2%	8%	14µM*	0%
CCCCCC1CC(CC(=O)Nc2ccc([N+](=O)[O-])cc2)C(=O)O1 (centres undefined)	-3%	4%	-8%	16µM*
COc1cc(NC(=O)CN2C(=O)C(c3ccc(Cl)cc3)=NC23CCCCC3)cc(OC)c1	·	·	-2%	-1%
Cn1nnc2sc3c(c2c1=O)CCCC3	-4%	1%	-17%	32µM*
CC(=O)OCCn1c2nc(=O)[nH]c(=O)c-2nc2cc(C)c(C)cc21	?	23%	35µM*	i
C#CCCCO/N=C1/C[C@@H](O)[C@@H](O)[C@@H]2[C@@H]3C(=O)N(C[C@@H]4CCCO4)C(=O)[C@H]3CC[C@@H]12	·	·	·	-11%[15.3 µM]
Cc1cc(NC(=O)CCC(=O)N(c2ccc(F)cc2)C(C(=O)NC2CCCC2)c2ccc(C)o2)no1 (centres undefined)	-7%	-18%	1%	?
Cn1c(=O)oc2cc(S(=O)(=O)Nc3cccc4c3CCCC4)ccc21	-1%	1%	1%	?
Cc1nnc(SC(C)C(=O)Nc2ccc3ccccc3c2)[nH]c1=O (centres undefined)	-5%	-11%	16%	-4%
Cc1cc2c(=Cc3ccc(N(C)C)cc3)c3ccccc3n2[n+]1C	27%	3%	·	·
O=C(CCc1ccccc1)Nc1cc(Cl)ccc1O	-2%	8%	-1%	5.6µM*
CC1(C)C(=O)OC(C(=O)c2ccccc2)C(C)(C)C1=O (centres undefined)	-2%	-3%	2%	8.9µM*
COc1ccccc1NC(=O)C(C)OC(=O)C1CC(=O)N(c2ccc3c(c2)OCCO3)C1 (centres undefined)	28µM*	-3%	195%	-8%
Cc1ccc(S(=O)(=O)C=CS(=O)(=O)c2ccc(C)cc2)cc1	·	1%	·	·
COc1ccc(S(=O)(=O)NCCSC(C)(C)C)c(Cl)c1Cl	-8%	4%	0%	16µM*
COc1ccc(OCc2nnc3n2N=C(c2ccc(C)cc2)CS3)cc1	3%	-4%	-1%	11µM*
O=C(NC1CCCCC1)c1cccs1	-5%	-2%	1%	13µM*
COc1cccc2c1C(=O)c1c(O)c3c(c(O)c1C2=O)C[C@@](O)(C(C)=O)C[C@@H]3O[C@H]1C[C@H](N)[C@H](O)[C@H](C)O1	?	12%	0.79µM*	?
Cc1cccc(NC(=S)NC(=O)C2CC2)c1	·	·	·	22µM*
